Laboratory results as given in PubChem BioAssay AID1159580 (chemical genetic matrix, 2015).
Among all 5,500 compounds or so, about 2,000 (36%) were called active. Not shown: some 18% with an inconclusive outcome. Cut-off read from the data, not from the text of the source: active = normalized growth mostly below about 0.91 (no sharp cut-off); inconclusive = no clear call, values can overlap the other calls; inactive = mostly above about 0.92. The list shows a part of the results.

Test: chemical genetic growth profiling, strain panel (AID 1159580);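 note: tested at 20 µM; growth read once vehicle control cultures reached saturation at 30 °C; 1 = growth at the plate median or of vehicle wells; lower values mean less growth of the strain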
Conditions: S. cerevisiae deletion strains, growth OD
[1] = locus YDL101C, strain DUN1, stronger effect = lower value
[2] = locus YHR030C, strain SLT2, stronger effect = lower value

Measured: normalized growth

Cc1ccc2nc(-c3ccc4c(c3)OCCO4)cn2c1
inactive: locus YAR019C, strain CDC15, stronger effect = lower value 0.981 | locus YBL105C, strain PKC1, stronger effect = lower value 0.98 | locus YBR135W, strain CKS1, stronger effect = lower value 0.984 | locus YBR136W, strain MEC1, stronger effect = lower value 0.983 | locus YBR160W, strain CDC28, stronger effect = lower value 0.978 | locus YDL017W, strain CDC7, stronger effect = lower value 0.985 | locus YDL028C, strain MPS1, stronger effect = lower value 0.984 | [1] 0.988 | locus YDL108W, strain KIN28, stronger effect = lower value 0.982 | locus YDL132W, strain cdc53, stronger effect = lower value 0.982 | locus YDL214C, strain PRR2, stronger effect = lower value 0.958 | locus YDR052C, strain DBF4, stronger effect = lower value 0.988 | locus YDR054C, strain cdc34, stronger effect = lower value 0.97 | locus YDR226W, strain ADK1, stronger effect = lower value 0.99 | locus YDR477W, strain SNF1, stronger effect = lower value 0.967 | locus YER123W, strain YCK3, stronger effect = lower value 0.941 | locus YER133W, strain GLC7, stronger effect = lower value 0.966 | locus YFL009W, strain cdc4, stronger effect = lower value 0.981 | locus YFL029C, strain CAK1, stronger effect = lower value 0.974 | locus YFR003C, strain YPI1, stronger effect = lower value 0.983 | locus YFR019W, strain FAB1, stronger effect = lower value 0.963 | locus YFR028C, strain CDC14, stronger effect = lower value 0.976 | locus YGR040W, strain KSS1, stronger effect = lower value 0.953 | locus YGR052W, strain FMP48, stronger effect = lower value 1.04 | locus YGR092W, strain DBF2, stronger effect = lower value 0.929 | [2] 0.986 | locus YHR079C, strain IRE1, stronger effect = lower value 0.966 | locus YHR082C, strain KSP1, stronger effect = lower value 1.01 | locus YHR205W, strain SCH9, stronger effect = lower value 0.956 | locus YIL147C, strain SLN1, stronger effect = lower value 0.983 | locus YJL095W, strain BCK1, stronger effect = lower value 0.984 | locus YJL128C, strain PBS2, stronger effect = lower value 0.969 | locus YJL157C, strain FAR1, stronger effect = lower value 0.944 | locus YJR016C, strain ILV3, stronger effect = lower value 0.983 | locus YJR066W, strain TOR1 (second series), stronger effect = lower value 0.911 | locus YJR066W, strain TOR1, stronger effect = lower value 1 | locus YKL048C, strain ELM1, stronger effect = lower value 0.959 | locus YKL067W, strain YNK1, stronger effect = lower value 0.967 | locus YKL101W, strain HSL1, stronger effect = lower value 0.951 | locus YKL193C, strain SDS22, stronger effect = lower value 0.983 | locus YKL203C, strain TOR2, stronger effect = lower value 1.01 | locus YLR113W, strain HOG1, stronger effect = lower value 0.899 | locus YLR133W, strain CKI1, stronger effect = lower value 0.956 | locus YLR403W, strain SFP1, stronger effect = lower value 0.947 | locus YML070W, strain DAK1, stronger effect = lower value 0.938 | locus YMR001C, strain CDC5, stronger effect = lower value 0.987 | locus YMR205C, strain PFK2 (second series), stronger effect = lower value 0.97 | locus YMR277W, strain FCP1, stronger effect = lower value 0.982 | locus YNL006W, strain LST8, stronger effect = lower value 0.989 | locus YNL020C, strain ARK1, stronger effect = lower value 0.961 | locus YNL161W, strain CBK1, stronger effect = lower value 0.974 | locus YNL183C, strain NPR1, stronger effect = lower value 0.996 | locus YNL207W, strain RIO2, stronger effect = lower value 0.978 | locus YNL222W, strain SSU72, stronger effect = lower value 0.979 | locus YNL307C, strain MCK1 (second series), stronger effect = lower value 0.94 | locus YOL078W, strain AVO1, stronger effect = lower value 0.98 | locus YOL136C, strain PFK27, stronger effect = lower value 0.929 | locus YOR061W, strain CKA2, stronger effect = lower value 0.966 | locus YOR119C, strain RIO1, stronger effect = lower value 0.997 | locus YOR231W, strain MKK1, stronger effect = lower value 0.932 | locus YOR329C, strain SCD5, stronger effect = lower value 0.985 | locus YPL031C, strain PHO85, stronger effect = lower value 0.958 | locus YPL153C, strain RAD53, stronger effect = lower value 0.947 | locus YPL204W, strain HRR25, stronger effect = lower value 0.935 | locus YPL209C, strain IPL1, stronger effect = lower value 0.978 | locus YPL256C, strain CLN2, stronger effect = lower value 0.923 | locus YPR025C, strain CCL1, stronger effect = lower value 0.981 | locus YPR106W, strain ISR1, stronger effect = lower value 0.973 | locus YPR111W, strain DBF20, stronger effect = lower value 0.965 | strain NNK1, stronger effect = lower value 0.975 | strain TSCII, stronger effect = lower value 0.986

COC(=O)C/C(N)=C(\C#N)C(=O)OC
inactive: locus YAL013W, strain DEP1, stronger effect = lower value 1 | locus YBR229C, strain ROT2, stronger effect = lower value 0.984 | locus YCL061C, strain MRC1, stronger effect = lower value 1.02 | [1] 1.03 | locus YDR150W, strain NUM1, stronger effect = lower value 1.01 | locus YEL061C, strain CIN8, stronger effect = lower value 0.994 | locus YGR078C, strain PAC10, stronger effect = lower value 1.05 | [2] 1.08 | locus YHR087W, strain rtc3, stronger effect = lower value 0.944 | locus YJL187C, strain SWE1, stronger effect = lower value 1.02 | locus YJR043C, strain POL32, stronger effect = lower value 1.02 | locus YJR075W, strain HOC1, stronger effect = lower value 1.01 | locus YKL190W, strain CNB1, stronger effect = lower value 0.986 | locus YLR039C, strain RIC1, stronger effect = lower value 0.993 | locus YLR058C, strain SHM2 (second series), stronger effect = lower value 0.983 | locus YLR085C, strain ARP6, stronger effect = lower value 0.995 | locus YLR262C, strain YPT6, stronger effect = lower value 0.982 | locus YML094W, strain GIM5, stronger effect = lower value 0.982 | locus YMR219W, strain ESC1, stronger effect = lower value 0.982 | locus YMR263W, strain SAP30, stronger effect = lower value 1.02 | locus YNL153C, strain GIM3, stronger effect = lower value 1.04 | locus YNL298W, strain CLA4 (second series), stronger effect = lower value 0.999 | locus YNL322C, strain KRE1, stronger effect = lower value 1.01 | locus YNR030W, strain Alg12, stronger effect = lower value 1.03 | locus YPL055C, strain LGE1, stronger effect = lower value 0.975 | locus YPL241C, strain CIN2, stronger effect = lower value 1.01 | locus YPR135W, strain CTF4, stronger effect = lower value 1.08
